Test results: PubChem BioAssay (NCI)
Compounds without any hit were thinned out: in the full panel of roughly 79,000, 15% have a hit. A number with no mark means an inactive call. Active and inactive are the calls of the source. Rule as the data show it: active = growth inhibition above about 70%; inactive = the rest.

Test: NCI Yeast Anticancer Drug Screen. Data for the rad52 strain (AID 147);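 also: 0% = growth of vehicle-treated control cultures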
Details: S. cerevisiae rad52 mutant growth inhibition, active compounds read high
Experimental: Growth inhibition of yeast strains with defined genetic alterations is measured as a screen for potential anti-cancer activity. Selected strains with alterations in DNA damage repair or cell cycle control were exposed to compounds and growth inhibition was measured relative to vehicle treated controls. The strain used in this assay is rad52

| SMILES | growth inhibition (at 1.2 µM) [%] | growth inhibition (at 3.7 µM) [%] | growth inhibition (at 11.0 µM) | growth inhibition (at 33.0 µM) | growth inhibition (at 100.0 µM) |
| --- | --- | --- | --- | --- | --- |
| O=C(NNc1ccnc2cc(Cl)ccc12)/C(=C\c1ccccc1Cl)NC(=O)c1ccccc1 | 15 | 11 | 40% | 38% | 38% |
| Cc1ccc(S(=O)(=O)NC(=O)NC2=NC(C)(C)N(c3ccc(Cl)c(Cl)c3)C(N)=N2)cc1 | -2 | -2 | -1% | -3% | -3% |
| CC(C)=CC(=O)O[C@@H]1CC(C)(C)CC2C3=CCC4[C@]56CC[C@](O)(OC5)C(C)(C)C6CC[C@@]4(C)C3(C)CC[C@]21C(=O)O (stereo not given in full) | 2 | 37 | 80% (active) | 93% (active) | 92% (active) |
| CCC(=O)c1cccc2ccccc12 | 1 | 2 | 1% | 2% | -1% |
| COC(=O)CSSCc1ccc([N+](=O)[O-])cc1 | 3 | 19 | 40% | 75% (active) | 98% (active) |
| CCCCCCCCCCC1CCC(=O)O1 (stereo not given) | -2 | -2 | -1% | 4% | 99% (active) |
| NNC(=O)CCc1ccc2ccc3ccccc3c2c1 | -1 | -3 | 1% | 13% | 52% |
| CCCCCCCCCCCCCCC(C(=O)[O-])[n+]1ccccc1 (stereo not given) | 2 | 2 | 2% | -1% | 91% (active) |
